# Compounds without any hit were thinned out: in the full panel of roughly 83,000, 20% have a hit.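 Treatment: one concentration, 48 hours, 96-well format. Scoring: percent growth, with anything below 10 considered active.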 Unmarked numbers belong to inactive results. Calls of active or inactive are those of the source.
# Legend:
# Assay in all cases: NCI-60 one-dose screen, 48 h (100 = growth as untreated, 0 = no growth, -100 = all killed)
# NCI-H23 lung = details: 10 µM unless noted
# NCI-H226 lung = details: 10 µM unless noted
# NCI-H322M lung = details: 10 µM unless noted
# HOP-62 NSCLC = details: 10 µM unless noted
# NCI-H460 lung = details: 10 µM unless noted
# HOP-92 NSCLC = details: 10 µM unless noted
# NCI-H522 lung = details: 10 µM unless noted
# A549/ATCC NSCLC = details: 10 µM unless noted
# 786-0 renal = details: 10 µM unless noted
# COLO 205 colon = details: 10 µM unless noted
# DU-145 prostate = details: 10 µM unless noted
# K-562 leukemia = details: 10 µM unless noted
# MALME-3M melanoma = details: 10 µM unless noted
# MDA-MB-231 breast = details: 10 µM unless noted
# RXF 393 renal = details: 10 µM unless noted
# SF-268 CNS = details: 10 µM unless noted
# SF-295 CNS = details: 10 µM unless noted
# SF-539 CNS = details: 10 µM unless noted
# M14 melanoma = details: 10 µM unless noted
# UACC-257 melanoma = details: 10 µM
Structure (SMILES),growth (NCI-H23 lung),growth (NCI-H226 lung),growth (NCI-H322M lung),growth (HOP-62 NSCLC),growth (NCI-H460 lung),growth (HOP-92 NSCLC),growth (NCI-H522 lung),growth (A549/ATCC NSCLC),growth (786-0 renal),growth (COLO 205 colon),growth (DU-145 prostate),growth (K-562 leukemia),growth (MALME-3M melanoma),growth (MDA-MB-231 breast),growth (RXF 393 renal),growth (SF-268 CNS),growth (SF-295 CNS),growth (SF-539 CNS),growth (M14 melanoma),growth (UACC-257 melanoma)
COc1cc(-n2nc(C(=O)Nc3ccc(C(=O)O)cc3)nc2-c2ccccc2)cc(OC)c1OC,97.4%,103%,24.5%,85.1%,115%,83.5%,55.9%,74.7%,92.1%,104%,70.6%,100%,94.2%,99%,106%,92%,103%,106%,100%,–
O=C1C2=C(C(=O)c3c(O)ccc(O)c31)N(c1cccnc1)Cc1ccccc1O2,-5.92% (active),19.2%,23.9%,-3.72% (active),7.48% (active),-89.9% (active),-77.9% (active),31.6%,-86.7% (active),-60.9% (active),-96.6% (active),-9.44% (active),-80.5% (active),-68.9% (active),-78.8% (active),1.4% (active),37.9%,-56.1% (active),-78% (active),–
Nc1c(C(=O)Nc2cccc(C(F)(F)F)c2)sc2nc3c(cc12)C(O)CCC3 (configuration not stated),39.5%,56.3%,27.2%,40.7%,14.5%,67.2%,19.3%,24.7%,47.4%,9.16% (active),9.15% (active),14.4%,51.2%,61.9%,–,45.6%,27.2%,21.6%,30.9%,44.2%
COc1cccc(NC(=O)Cn2cc3c(=O)oc4ccccc4c3n2)c1,102%,104%,98.9%,116%,101%,93.8%,83.1%,105%,98.4%,101%,103%,103%,103%,96.6%,–,103%,97.2%,102%,101%,101%
Nc1c(C(=O)Nc2cccc([N+](=O)[O-])c2)sc2nc3c(cc12)C(O)CCC3 (configuration not stated),67.6%,80.8%,78.2%,55.1%,28.2%,72.1%,28.3%,39.2%,68.7%,40.8%,71.4%,17.6%,65.8%,65.5%,–,60.5%,57.4%,37%,35.3%,66.8%
CCc1cccc(C)c1NC(=O)c1sc2nc3c(cc2c1N)C(=O)CCC3,39.1%,62.1%,51.3%,23.3%,8.12% (active),79.2%,-0.871% (active),22.9%,38.7%,-7.24% (active),14.2%,8.64% (active),45.1%,31%,–,42.7%,10.8%,-14.4% (active),12.5%,66.6%
COc1cc(-c2n[nH]nc2-c2ccc3c(c2)OCCO3)cc(OC)c1OC,22.8%,75.7%,51.4%,8.87% (active),2.69% (active),24.3%,-44.5% (active),16.5%,20.9%,-85.7% (active),10%,8.96% (active),69.7%,33.3%,–,15.9%,2.6% (active),-35.9% (active),16.5%,61.7%
CCCCCC/C=C\CCCCCCCCOc1ccc(CCOP(=O)(O)OCC[N+](C)(C)C)cc1,98.8%,102%,105%,72.8%,26.9%,60.7%,59%,79%,89.6%,86.4%,98%,74.8%,103%,88.3%,–,66.7%,89.9%,94.7%,88.1%,–
CC[C@H](C)[C@@H]1NC(=O)[C@H]([C@@H](C)O)NC(=O)C(Cc2ccccc2)NC(=O)[C@@H]2CCCN2C(=O)C(C(C)C)NC(=O)C(Cc2ccccc2)NC(=O)CNC(=O)[C@@H]2CCCN2C1=O (some centres not stated),82.5%,65.8%,85.3%,76%,55.7%,-18.4% (active),55.5%,56.6%,39.9%,79.7%,83.6%,20.9%,64%,26.4%,–,72.8%,74.2%,83.2%,22.2%,60.7%
COc1ccc(/C=C2\C(=O)N(C(=O)c3csc(NC(C)=O)n3)N=C2C)cc1,102%,104%,96.7%,100%,105%,99.8%,85.2%,97.3%,100%,99.3%,108%,95.3%,90.5%,105%,–,99.1%,105%,104%,98.7%,89.2%
O=C(Nc1cccc(C(F)(F)F)c1)Nc1ccc(OCc2nnc(-c3ccccc3)o2)c(F)c1,35.7%,56.3%,61.6%,56.1%,6.12% (active),-8.2% (active),1.68% (active),29.9%,60.4%,32.6%,31.9%,22.1%,53.7%,42.9%,–,58.7%,17%,27.8%,40.9%,70%
Cc1ccc(S(=O)(=O)N2CCC(C(=O)Nc3ccc(F)cc3F)CC2)cc1,95.8%,87.9%,112%,96.2%,107%,82.2%,102%,91.8%,89.9%,99.3%,97.4%,91.7%,104%,87.1%,–,111%,81.8%,97.5%,102%,–
COc1cc(CCn2nnc3c(Nc4ccc(N5CCOCC5)cc4)ncnc32)cc(OC)c1,95.1%,90.7%,111%,104%,98.4%,47.3%,88.5%,98.1%,107%,94.9%,99.3%,44.4%,100%,91.9%,–,99.7%,100%,87.5%,85.5%,102%
Cc1cc(Nc2nc(-c3ccncc3)nc3ccccc23)n[nH]1,80.2%,79.1%,75.7%,95.1%,66.1%,54.9%,58.7%,41.9%,48.2%,31.7%,79.7%,38.1%,88.8%,84.1%,–,70.1%,69.9%,59.5%,65.7%,90%
CC1=CNNc2c3ncnc-3ncn21,98%,99.7%,107%,95.4%,108%,94.7%,96.6%,100%,102%,106%,104%,101%,102%,103%,–,103%,103%,101%,108%,109%
Cc1cc(Nc2nc(-c3ccc(F)cc3)nc3ccccc23)n[nH]1,57.3%,58.6%,65.5%,78.6%,35.6%,30.5%,27.7%,13.8%,56.9%,40.3%,77.1%,36.6%,57%,78.7%,–,63.3%,64.4%,66.6%,53.5%,47.2%
